Test [1] in a line: P-glycoprotein substrates identified in KB-8-5-11 adenocarcinoma cell line, qHTS therapeutic library screen (AID 1346987). Further: series mostly up to about 44 µM; on the % scale 0 is the no-effect control and ±100 the full control effect; nearly all actives have a fitted effect of over 65% in size. The method, boiled down:
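In this qHTS, P-gp-rich KB-8-5-11 cells received library compounds across a concentration range. Viability was quantified by luminescence after 72 h at 37 degree C.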
Background: Quantitative high-throughput screening tests each substance at several concentrations.

Test [2] deals with Atrial natriuretic peptide receptor 1 (Homo sapiens) (UniProt P16066). Kind of test: Natriuretic polypeptide receptor (hNpr1) antagonism - Pilot screen (AID 1347049; calls by dose curve;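 further: HEK293 cells with hNpr1 and GloSensor cGMP luciferase stimulated by 0.1 nM hNppA; agonist-evoked cGMP luminescence read 20 min after hNppA addition; series mostly up to about 58 µM; on the % scale 0 is the no-effect control and ±100 the full control effect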). The method, boiled down: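 Receptor antagonism read as cGMP-dependent luminescence in hNpr1/pGS-40F HEK293 cells: pre-read after 30 min compound exposure, post-read 20 min after hNppA agonist at 0.1 nM final, all at room temperature, protected from light; A-71915 titration as control.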
Chain of Atrial natriuretic peptide receptor 1 (Homo sapiens) (P16066 whole entry, looked up): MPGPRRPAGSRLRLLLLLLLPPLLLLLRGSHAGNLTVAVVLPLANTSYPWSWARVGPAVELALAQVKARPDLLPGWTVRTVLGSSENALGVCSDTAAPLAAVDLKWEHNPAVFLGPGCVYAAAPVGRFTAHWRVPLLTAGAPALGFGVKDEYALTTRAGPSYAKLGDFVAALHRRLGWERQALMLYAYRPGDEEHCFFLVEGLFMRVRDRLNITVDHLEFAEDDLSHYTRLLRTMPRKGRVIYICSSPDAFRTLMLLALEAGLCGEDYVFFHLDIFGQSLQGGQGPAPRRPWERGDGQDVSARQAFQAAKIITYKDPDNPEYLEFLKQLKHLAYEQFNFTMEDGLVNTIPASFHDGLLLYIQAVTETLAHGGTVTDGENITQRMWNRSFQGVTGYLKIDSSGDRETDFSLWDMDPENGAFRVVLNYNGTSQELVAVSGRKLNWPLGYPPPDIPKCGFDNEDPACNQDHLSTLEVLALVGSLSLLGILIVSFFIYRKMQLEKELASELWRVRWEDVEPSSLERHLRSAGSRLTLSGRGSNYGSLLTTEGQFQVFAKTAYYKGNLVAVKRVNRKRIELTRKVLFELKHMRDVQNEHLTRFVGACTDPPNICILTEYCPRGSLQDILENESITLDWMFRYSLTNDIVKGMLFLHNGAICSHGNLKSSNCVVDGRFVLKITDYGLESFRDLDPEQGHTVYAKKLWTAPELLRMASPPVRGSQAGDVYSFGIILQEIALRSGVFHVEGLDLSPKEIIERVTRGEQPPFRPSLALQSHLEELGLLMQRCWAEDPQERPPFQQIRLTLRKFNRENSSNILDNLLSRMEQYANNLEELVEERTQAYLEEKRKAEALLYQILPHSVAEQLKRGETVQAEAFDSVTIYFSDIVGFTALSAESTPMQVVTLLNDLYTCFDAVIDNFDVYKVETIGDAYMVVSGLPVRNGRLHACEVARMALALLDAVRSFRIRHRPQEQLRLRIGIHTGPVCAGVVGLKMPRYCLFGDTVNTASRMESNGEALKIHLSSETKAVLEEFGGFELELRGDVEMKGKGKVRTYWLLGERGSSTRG

The nature of test [3]: NS1 protein of Zika virus - qHTS assay to identify small molecule inhibitors in human HEK 293 cells (AID 1347053).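 Further: series mostly up to about 46 µM; plate controls were infected untreated cells for no effect and uninfected cells for full effect; nearly all actives have a fitted effect of over 55% in size.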 The method, boiled down:
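Read-out is a two-antibody TR-FRET for ZIKV NS1, normalized between uninfected cells and infected cells. Compound added 1 h before MR766 infection at MOI 0.5; human HEK 293 cells incubated 24 h, 37 C.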

Test [4] has as its target Parathyroid hormone/parathyroid hormone-related peptide receptor (Homo sapiens) (UniProt Q03431). Kind of test: qHTS for PTHR1 Agonists: Optimization Screen against the NCGC LOPAC library (AID 1347079).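 Further: GloSensor cAMP luminescence in HEK-293 GP2 cells expressing human PTHR1 with IBMX; 0% is about no effect.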 The method, boiled down: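 Signal increase flags agonism. GP2 cells, derived from HEK-293, express human PTHR1 and a GloSensor cAMP construct.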
The nature of test [5]: qHTS for Inhibitors of the Functional Ribonucleoprotein Complex (vRNP) of Lassa (LASV) Arenavirus: LASV Primary Screen - GLuc reporter signal (AID 1347082; calls by dose curve; tested in HEK293 reporter line; further: series mostly up to about 57 µM; on the % scale 0 is the no-effect control and ±100 the full control effect; nearly all actives have a fitted effect of over 60% in size).
Test [6] in a line: qHTS for Inhibitors of the Functional Ribonucleoprotein Complex (vRNP) of Lassa (LASV) Arenavirus: Viability assay - alamar blue signal for LASV Primary Screen (AID 1347083; calls by dose curve; tested in HEK293 reporter line; further: series mostly up to about 57 µM; on the % scale 0 is the no-effect control and ±100 the full control effect; nearly all actives have a fitted effect of over 80% in size).
The nature of test [7]: qHTS for Inhibitors of the Functional Ribonucleoprotein Complex (vRNP) of Lymphocytic Choriomeningitis Arenaviruses (LCMV): Viability assay - alamar blue signal for LCMV Primary Screen (AID 1347085; calls by dose curve; tested in HEK293 reporter line; further: series mostly up to about 57 µM; on the % scale 0 is the no-effect control and ±100 the full control effect; nearly all actives have a fitted effect of over 80% in size).
The target of test [8] is Nucleoprotein (Lymphocytic choriomeningitis virus (strain Armstrong)) (UniProt P09992). Put plainly: qHTS for Inhibitors of the Functional Ribonucleoprotein Complex (vRNP) of Lymphocytic Choriomeningitis Arenaviruses (LCMV): LCMV Primary Screen - GLuc reporter signal (AID 1347086; calls by dose curve; further: series mostly up to about 57 µM; on the % scale 0 is the no-effect control and ±100 the full control effect; nearly all actives have a fitted effect of over 70% in size).
Chain of Nucleoprotein (Lymphocytic choriomeningitis virus (strain Armstrong)) (P09992 whole entry, looked up): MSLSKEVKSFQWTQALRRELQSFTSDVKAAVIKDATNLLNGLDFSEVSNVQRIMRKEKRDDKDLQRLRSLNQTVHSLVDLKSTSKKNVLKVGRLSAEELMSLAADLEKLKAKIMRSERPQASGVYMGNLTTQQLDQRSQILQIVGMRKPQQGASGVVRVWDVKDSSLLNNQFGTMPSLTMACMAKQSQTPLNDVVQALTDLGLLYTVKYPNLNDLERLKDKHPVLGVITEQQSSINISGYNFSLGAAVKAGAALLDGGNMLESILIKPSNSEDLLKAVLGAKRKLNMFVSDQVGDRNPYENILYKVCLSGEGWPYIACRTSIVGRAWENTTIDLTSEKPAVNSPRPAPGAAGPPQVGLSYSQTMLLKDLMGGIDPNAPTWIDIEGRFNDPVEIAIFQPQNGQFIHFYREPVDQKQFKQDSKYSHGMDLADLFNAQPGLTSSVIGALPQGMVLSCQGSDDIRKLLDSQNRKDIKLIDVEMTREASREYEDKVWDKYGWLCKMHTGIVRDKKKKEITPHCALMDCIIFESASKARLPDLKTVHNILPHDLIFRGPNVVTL
A short description of test [9]: qHTS of pediatric cancer cell lines to identify multiple opportunities for drug repurposing: Primary screen for TC32 cells (AID 1347089). Further: on the % scale 0 is the no-effect control and ±100 the full control effect; nearly all actives have a fitted effect of over 60% in size. The essentials: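 In the primary qHTS, MIPE compounds were tested at 11 concentrations (0.78 nM to 46 µM) and NPC compounds at 8 (0.59 nM to 46 µM) on TC32 cells for 48 h. CellTiter-Glo luminescence gave viability.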
Test [10] in a line: qHTS of pediatric cancer cell lines to identify multiple opportunities for drug repurposing: Primary screen for DAOY cells (AID 1347090). Further: nearly all actives have a fitted effect of over 55% in size. Further: potency means the concentration at half of the fitted maximal effect.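 On activity change, negative = cytotoxic: series mostly up to about 46 µM; plate controls were DMSO for no effect and bortezomib for full effect.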 The method, boiled down:
(§1)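 Cell viability, CellTiter-Glo luminescence; 500-1,000 cells/well, 8- or 11-point titration, 48 h compound exposure at 37 degrees C, 5% CO2. Controls: DMSO neutral, bortezomib 2.3 µM final as positive.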

Test [11] can be described thus: qHTS of pediatric cancer cell lines to identify multiple opportunities for drug repurposing: Primary screen for SJ-GBM2 cells (AID 1347091). Further: potency means the concentration at half of the fitted maximal effect.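 On activity change, negative = cytotoxic: plate controls were DMSO neutral control for no effect and bortezomib for full effect.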 The essentials: as §1
The nature of test [12]: qHTS of pediatric cancer cell lines to identify multiple opportunities for drug repurposing: Primary screen for A673 cells (AID 1347092). Further: nearly all actives have a fitted effect of over 45% in size. Further: potency means the concentration at half of the fitted maximal effect. The essentials: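 48 h compound exposure, A673, 500-1,000 cells/well, 37 degrees C/5% CO2. MIPE: 11-point, 0.78 nM-46 µM; NPC: 8-point, 0.59 nM-46 µM (final). Readout CellTiter-Glo luminescence after 15 min RT.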
Test [13] can be described thus: Natriuretic polypeptide receptor (hNpr1) antagonism - Pilot counterscreen GloSensor control cell line (AID 1347045; calls by dose curve; further: series mostly up to about 38 µM; on the % scale 0 is the no-effect control and ±100 the full control effect). The method, boiled down: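 HEK293 cGMP-sensor cells; 2% GloSensor reagent 2 h RT; LOPAC compounds in 1:5 titrations 30-50 min; 50 uM SNP 20 min; luminescence pre-read and post-read.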
In general terms: A counterscreen serves to expose hits that act by an unwanted route or on another target.

Test [14] has as its target Atrial natriuretic peptide receptor 2 (Homo sapiens) (UniProt P20594). Kind of test: Natriuretic polypeptide receptor (hNpr2) antagonism - Pilot subtype selectivity assay (AID 1347050; calls by dose curve; further: on the % scale 0 is the no-effect control and ±100 the full control effect). The essentials:
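Antagonist mode: compounds (LOPAC1280, seven 1:5 dilutions) added 30 min before 1 nM hNppC stimulation of hNpr2-HEK293 cGMP-sensor cells; luminescence read before and 20 min after agonist at ambient temperature.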

For test [15], the target named is T1, Tyrosine-protein phosphatase non-receptor type substrate 1 (Homo sapiens) + Leukocyte surface antigen CD47 (Homo sapiens) (UniProt P78324+Q08722). Put plainly: CD47-SIRPalpha protein protein interaction - LANCE assay qHTS validation (AID 1347057; active means well fitted curve in the direction sought with a large enough effect in the signal ratio, with a control signal flat, not every such curve was filed as active; the % refers to the signal ratio; further: series mostly up to about 38 µM; 0% is about no effect). The method, boiled down:
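Inhibition of soluble CD47/SIRPalpha ectodomain association by titrated compounds, measured as 665/615 nm time-resolved FRET ratio after sequential 30 min room-temperature incubations.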
A general note: In TR-FRET formats the signal depends on donor and acceptor labels being close together.

For test [16], the target named is T1, Tyrosine-protein phosphatase non-receptor type substrate 1 (Homo sapiens) + Leukocyte surface antigen CD47 (Homo sapiens). Put plainly: CD47-SIRPalpha protein protein interaction - HTRF assay qHTS validation (AID 1347058; active means well fitted curve in the direction sought with a large enough effect in the signal ratio, not every such curve was filed as active; the % refers to the signal ratio; further: series mostly up to about 38 µM; 0% is about no effect). The essentials:
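Soluble extracellular domains (6His-CD47, Avi-tag-biotinylated SIRPalpha) in PBS pH 7.4 with 0.05% IGEPAL CA-630. Compounds were preincubated 30 min at RT with CD47 and anti-His-Eu, then SIRPalpha and SAV-XL665 were added. TR-FRET 665/615 ratio.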

Test [17] shares this target. Put plainly: CD47-SIRPalpha protein protein interaction - Alpha assay qHTS validation (AID 1347059).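 Further: bead proximity luminescence from CD47 binding SIRPalpha after compound preincubation with SIRPalpha; on the % scale 0 is the no-effect control and ±100 the full control effect.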 The essentials: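 AlphaScreen signal between CD47-His (12.5 nM) and biotin-SIRPalpha (25 nM) soluble extracellular domains, bead-captured via Ni-NTA and streptavidin. Compounds, in 7-point titrations, met SIRPalpha 30 min before CD47; PBS pH 7.4 with 0.05% IGEPAL.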

Test [18] in a line: Identifying Small Molecule Inhibitors of Pancreatic Cancer Stem Cells (Panc1, Adherent) (AID 1259362). Further: potency means the concentration at half of the fitted maximal effect. The note with it: Potency: viability. The method, boiled down: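 Adherent (2D) versus sphere (3D) formats; spheres generated 14 d in SCM beforehand. Compound transferred by pin tool after 4 h, 48 h incubation, CellTiter-Glo endpoint.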
The nature of test [19]: P-glycoprotein substrates identified in KB-3-1 adenocarcinoma cell line, qHTS therapeutic library screen (AID 1346986). Further: nearly all actives have a fitted effect of over 60% in size.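 Further: potency means the concentration at half of the fitted maximal effect; potency is for cytotoxicity meaning loss of cell viability.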 The essentials:
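Dose-response cytotoxicity, KB-3-1 vs P-gp-high KB-8-5-11, no colchicine in assay medium. Read: CellTiter-Glo at 72 h.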

The nature of test [20]: qHTS of pediatric cancer cell lines to identify multiple opportunities for drug repurposing: Primary screen for SK-N-MC cells (AID 1347093). Further: potency means the concentration at half of the fitted maximal effect.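 On activity change, negative = cytotoxic: series mostly up to about 46 µM; plate controls were DMSO neutral control for no effect and bortezomib for full effect.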 The essentials:
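Metabolically active cells were quantified by ATP-dependent luminescence (CellTiter-Glo, 15 min at room temperature) following 48 h treatment. Cells had been plated at 500-1,000 per well and settled for 5 h beforehand.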

Values without a mark were called inactive. Results filed as inconclusive are left out. Calls of active or inactive are those of the source. Unless noted, the call rests on the fitted dose curve; in most records, active means well fitted curve in the direction sought with a large enough effect; inconclusive means small, poorly fitted or top-dose-only effect, or another doubt; inactive means no such curve, though single readings can be large; an effect the other way counts as inactive or inconclusive.

T1 sequence (P78324 whole entry, looked up, the tested form may be a part): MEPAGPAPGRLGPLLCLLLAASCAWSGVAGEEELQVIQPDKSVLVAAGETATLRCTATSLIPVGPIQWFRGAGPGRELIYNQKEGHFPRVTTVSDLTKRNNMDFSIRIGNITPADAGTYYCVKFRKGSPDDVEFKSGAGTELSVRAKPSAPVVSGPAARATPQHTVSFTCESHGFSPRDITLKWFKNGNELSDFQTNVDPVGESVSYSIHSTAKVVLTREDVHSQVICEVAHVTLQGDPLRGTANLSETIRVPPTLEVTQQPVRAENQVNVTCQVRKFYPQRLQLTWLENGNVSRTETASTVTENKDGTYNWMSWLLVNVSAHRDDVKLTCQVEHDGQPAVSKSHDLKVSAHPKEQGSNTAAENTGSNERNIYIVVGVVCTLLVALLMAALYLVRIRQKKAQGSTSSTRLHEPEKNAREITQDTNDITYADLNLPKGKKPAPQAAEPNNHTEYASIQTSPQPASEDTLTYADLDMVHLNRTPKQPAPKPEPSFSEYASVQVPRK
T1 sequence (Q08722 whole entry, looked up, the tested form may be a part): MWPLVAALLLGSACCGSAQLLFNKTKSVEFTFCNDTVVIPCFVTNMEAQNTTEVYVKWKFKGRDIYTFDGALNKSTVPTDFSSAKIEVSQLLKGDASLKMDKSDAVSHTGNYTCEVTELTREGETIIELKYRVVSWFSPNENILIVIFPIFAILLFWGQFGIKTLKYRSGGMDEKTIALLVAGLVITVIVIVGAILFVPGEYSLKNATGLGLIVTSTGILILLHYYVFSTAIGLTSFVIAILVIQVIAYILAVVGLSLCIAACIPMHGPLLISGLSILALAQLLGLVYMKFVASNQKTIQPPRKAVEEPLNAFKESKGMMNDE
Chain of Atrial natriuretic peptide receptor 2 (Homo sapiens) (P20594 whole entry, looked up): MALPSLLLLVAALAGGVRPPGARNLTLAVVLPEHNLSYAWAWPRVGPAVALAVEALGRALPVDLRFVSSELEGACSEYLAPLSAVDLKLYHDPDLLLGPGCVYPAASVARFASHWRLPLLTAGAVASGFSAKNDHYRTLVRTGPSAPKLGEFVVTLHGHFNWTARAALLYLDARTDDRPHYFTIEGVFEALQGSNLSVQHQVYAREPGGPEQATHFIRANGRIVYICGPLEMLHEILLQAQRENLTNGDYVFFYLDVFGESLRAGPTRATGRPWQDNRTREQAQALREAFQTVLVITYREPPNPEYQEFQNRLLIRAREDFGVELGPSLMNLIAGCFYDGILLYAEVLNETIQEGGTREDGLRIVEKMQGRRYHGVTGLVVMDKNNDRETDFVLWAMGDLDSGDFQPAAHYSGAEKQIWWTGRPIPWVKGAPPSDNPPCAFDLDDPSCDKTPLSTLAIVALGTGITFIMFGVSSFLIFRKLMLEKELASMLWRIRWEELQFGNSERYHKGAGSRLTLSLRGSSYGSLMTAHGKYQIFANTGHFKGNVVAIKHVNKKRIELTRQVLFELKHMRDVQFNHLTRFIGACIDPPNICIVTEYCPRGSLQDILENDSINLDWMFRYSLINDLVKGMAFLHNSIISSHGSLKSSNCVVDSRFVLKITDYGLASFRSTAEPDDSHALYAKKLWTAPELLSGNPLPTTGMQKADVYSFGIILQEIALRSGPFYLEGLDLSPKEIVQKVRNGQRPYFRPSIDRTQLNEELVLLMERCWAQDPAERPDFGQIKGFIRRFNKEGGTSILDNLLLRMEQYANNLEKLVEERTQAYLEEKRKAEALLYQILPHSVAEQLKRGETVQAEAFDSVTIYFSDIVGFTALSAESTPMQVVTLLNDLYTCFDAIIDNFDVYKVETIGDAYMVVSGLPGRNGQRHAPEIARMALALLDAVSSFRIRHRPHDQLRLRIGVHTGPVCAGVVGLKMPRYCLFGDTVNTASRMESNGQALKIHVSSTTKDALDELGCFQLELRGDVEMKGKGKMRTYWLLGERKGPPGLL
Chain of Parathyroid hormone/parathyroid hormone-related peptide receptor (Homo sapiens) (Q03431 whole entry, looked up): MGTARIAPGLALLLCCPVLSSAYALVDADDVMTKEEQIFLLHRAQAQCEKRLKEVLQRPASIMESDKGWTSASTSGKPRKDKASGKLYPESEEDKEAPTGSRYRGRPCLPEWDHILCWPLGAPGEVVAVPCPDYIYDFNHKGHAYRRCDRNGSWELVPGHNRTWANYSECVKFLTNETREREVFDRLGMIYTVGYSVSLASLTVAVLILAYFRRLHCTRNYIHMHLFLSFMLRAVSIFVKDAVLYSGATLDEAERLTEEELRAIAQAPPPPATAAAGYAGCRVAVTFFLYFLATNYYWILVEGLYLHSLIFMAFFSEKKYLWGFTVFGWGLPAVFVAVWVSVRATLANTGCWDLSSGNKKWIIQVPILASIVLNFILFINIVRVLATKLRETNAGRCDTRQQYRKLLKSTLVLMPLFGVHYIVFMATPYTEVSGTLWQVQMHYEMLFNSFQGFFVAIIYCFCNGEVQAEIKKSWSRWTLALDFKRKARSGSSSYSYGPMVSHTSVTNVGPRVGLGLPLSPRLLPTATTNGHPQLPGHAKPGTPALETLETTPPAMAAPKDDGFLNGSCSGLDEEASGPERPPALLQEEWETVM

For `COc1ccc(C(CN(C)C)C2(O)CCCCC2)cc1` (stereo not given), the Potency result in [1], in test [2], in test [3], in [5], in [6] and in test [7] was “inactive” throughout. In addition, the Potency result in [8], in test [9], in [10], in test [11] and in test [12] was “inactive” in each case. Besides, the compound was classed as inactive in test [4].

Consider `CC(CCc1ccccc1)NC(C)C(O)c1ccc(O)cc1` (stereo not given), for which the Potency result in test [1], in test [13], in test [2], in [14], in [3] and in test [5] was “inactive” each time. For the same compound, the Potency entry in test [6], in [7], in [8], in [9], in test [10] and in test [12] was “inactive” throughout. For the same compound, the result in test [15], in [16], in [17] and in test [4] was inactive.

Take `NCC(CC(=O)O)c1ccc(Cl)cc1` (stereo not given): the Potency result in test [1], in test [13], in test [2], in test [14], in test [3] and in test [5] was “inactive” throughout. In addition, the Potency entry in test [6], in test [7] and in [8] was “inactive” in each case. Also, the outcome in [15], in test [16], in test [17] and in test [4] was inactive. Besides, the activity change, negative = cytotoxic in test [9] was 1.72% [at 0.594 µM]; in test [10], -6.69% [at 0.597 µM]; in [11] it was -1.55% [at 0.597 µM]; in test [12] it was -10.9% [at 0.597 µM].

Consider `COC[C@H]1OC(=O)c2coc3c2[C@@]1(C)C1=C(C3=O)C2CCC(=O)[C@@]2(C)C[C@H]1OC(C)=O` (stereo not given in full), for which the Potency is 0.296 µM (active) in test [18]; 18.7 µM (active) in test [10]; 0.264 µM (active) in [11]; 4.69 µM (active) in test [12]; 1.05 µM (active) in [20]. Moreover, the Potency result in test [19], in test [1], in [13], in test [2], in [14] and in test [3] was “inactive” throughout. Besides, the Potency result in [5], in [6], in test [8] and in [9] was “inactive” each time. In addition, the outcome in test [15], in test [16], in test [17] and in test [4] was inactive.

Regarding `CC(=O)[C@H]1CC[C@H]2[C@@H]3CC[C@H]4C[C@](C)(O)CC[C@]4(C)[C@H]3CC[C@]12C`, the Potency entry in test [1], in test [13], in test [14], in test [3], in [5] and in [6] was “inactive” in each case. For the same compound, the Potency result in test [7], in [8], in [9], in [10], in test [12] and in test [20] was “inactive” each time. Moreover, the result in test [15], in test [16], in [17] and in [4] was inactive.

With `COc1ccc2c(c1OC)CN1CCc3cc4c(cc3C1C2)OCO4` (stereo not given), in test [19], the Potency was 9.2 µM (active). The Potency result in test [1], in test [3], in test [5], in test [6], in test [7] and in test [8] was “inactive” in each case. Moreover, the Potency entry in test [9], in test [10] and in test [11] was “inactive” each time.

`O=C1CC[C@@]2(O)[C@H]3Cc4ccc(O)c5c4[C@@]2(CCN3CC2CC2)[C@H]1O5`: the Potency entry in test [19], in test [1], in test [3], in test [5], in test [6] and in test [7] was “inactive” each time. The Potency entry in test [8], in [9], in test [10] and in test [12] was “inactive” each time.

Values taken from PubChem BioAssay (NCATS).
